Source: PubChem
UHRF1 binding = UHRF1 methylated DNA binding inhibitors, primary screen, counter-screen for MBD2 inhibitor project, biochemical, TR-FRET, human UHRF1, single concentration. 370,000 compounds, 0.75% hits. E3 ubiquitin-protein ligase UHRF1 (Homo sapiens), Q96T88. UHRF1 binding to methylated oligo. AID 687016, 2013. inhibition, % at 4.4 µM; in the data active = inhibition above about 21%;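 also: UHRF1 SRA domain binding a hemimethylated CpG hairpin DNA probe; 0% = median of test compound wells and 100% = reference inhibitor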
LEDGF integ inh = blockers of LEDGF/p75-dependent integrase strand transfer – biochemical, TR-FRET, high throughput, primary screen | HIV-1 integrase (with human LEDGF/p75) | TR-FRET IN-LEDGF/p75 DNA integration, Eu/Cy5 | inhibition, % at 3.7 µM | 370,000 compounds, 0.64% hits;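 active = inhibition above the screen-wide mean plus 3 SD, cut at about 13% in these data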;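 also: signal is the Cy5 over europium emission ratio at 671 and 618 nm; 0% = plate median of compound wells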
PLC-beta3 inh = human PLC-beta3 inhibitors, primary screen, biochemical, fluorescence. 1-phosphatidylinositol 4,5-bisphosphate phosphodiesterase beta-3 (Homo sapiens), Q01970. Purified PLC-beta3, fluorogenic substrate. inhibition, % at 12.2 µM. 370,000 compounds, 0.18% hits. AID 720704, 2013; in the data active = inhibition above about 11%;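 also: 0% = median of compound wells on plate and 100% = full blocker control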
PLC-gamma1 inh = PLC-gamma1 enzyme inhibitors, primary screen, biochemical, fluorescence, purified enzyme; fluorogenic substrate; 370,000 compounds, 0.84% hits; inhibition, % at 12.2 µM; 1-phosphatidylinositol 4,5-bisphosphate phosphodiesterase gamma-1 (Homo sapiens), P19174; in the data active = inhibition above about 9.5%
MBD2 inh = inhibitors of MBD2 binding to methylated DNA, primary screen, biochemical, TR-FRET, DNA-binding domain, human. 370,000 compounds, 0.31% hits. MBD2 binding to methylated oligonucleotide. AID 686964, 2013. Methyl-CpG-binding domain protein 2 (Homo sapiens), Q9UBB5. inhibition, % at 4.4 µM; in the data active = inhibition above about 13%
Target sequence (Q9UBB5 whole entry, looked up, the tested form may be a part): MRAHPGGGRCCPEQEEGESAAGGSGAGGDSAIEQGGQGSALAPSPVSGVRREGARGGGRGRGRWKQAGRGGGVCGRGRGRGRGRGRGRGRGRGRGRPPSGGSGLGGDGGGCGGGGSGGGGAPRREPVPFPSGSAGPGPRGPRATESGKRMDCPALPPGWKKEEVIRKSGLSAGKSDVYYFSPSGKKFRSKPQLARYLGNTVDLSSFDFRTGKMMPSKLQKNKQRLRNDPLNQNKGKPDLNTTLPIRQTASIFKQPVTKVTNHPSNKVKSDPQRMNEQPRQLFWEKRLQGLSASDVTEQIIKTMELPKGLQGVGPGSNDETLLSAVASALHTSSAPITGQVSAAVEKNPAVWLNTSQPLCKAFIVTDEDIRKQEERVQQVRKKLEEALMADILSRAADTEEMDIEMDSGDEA
Starred values were filed as active, the others as inactive; ! = not active in a repeat. This is a sample that favours compounds with a hit; in the whole collection about 2.3% have one here.

SMILES	UHRF1 binding	LEDGF integ inh	PLC-beta3 inh	PLC-gamma1 inh	MBD2 inh
CCCCCC[C@@H](CN(CCCC)S(C)(=O)=O)c1ccccc1	0	-1	-2	-2	-1
Cc1nc2c3cc(F)ccc3n(Cc3ccccc3)c2s1	6	1	-2	0	1
CC(C)NC(=O)c1c(CSc2ccccc2)noc1C(=O)NCc1ccccc1	22*	1	-3	-5	-2
O=C(COC(=O)c1n[nH]c2ccccc12)Nc1cccc(S(=O)(=O)N2CCOCC2)c1	2	-4	-7	-3	1
CCc1ccccc1N/C(=N\S(=O)(=O)c1ccccc1)C(F)(F)F	0	2	3	-1	-1
C=CC[C@@H](CC(=O)N[C@H](CO)Cc1ccccc1)C(=O)N[C@H](COC(=O)[C@H](CC=C)CC(=O)OC(C)(C)C)Cc1c[nH]c2ccccc12	1	0	4	10*	3
COc1ccc(NC(=O)CN2CCCCC2)c([N+](=O)[O-])c1	1	-1	-5	6	7
Cn1cc(-c2csc(C(C)(O)c3cccc(F)c3)n2)cn1 (configuration not stated)	3	-3	-3	10*	9
CCN1CCCCC(NC(=O)c2ccc(C)cc2)C1=O (configuration not stated)	0	8	1	9	0
CCN(CC)CC(C)OC(=O)COc1ccc(OC)cc1 (configuration not stated)	24*	3	-2	-3	-3
CC1Cc2ccccc2N1C(=O)c1cccnc1 (configuration not stated)	-1	1	-2	0	-2
CCC[C@H]1[C@@H](OC(=O)Oc2ccc([N+](=O)[O-])cc2)CC[C@@]23CCCN2C(=O)CCC[C@@H]13	-1	2	3	2	4
O=C1CCC[C@H]2C[C@H](NCc3cccc(I)c3)CC[C@]23CCCN13	-1	0	0	2	-5
COC(=O)[C@]12C[C@H](CC(=O)N3CCOCC3)C(=O)N(CCc3ccc(OC)c(OC)c3)C1=C[C@H](C(C)C)O[C@@H]2C1CC1	-2	5	3	3	-5
COCCn1c(-c2ccccc2)nc2oc3cc(OC)ccc3c(=O)c2c1=O	1	-2	-9	-6	2
CC(C)C[C@@H]1O[C@H](CCc2ccccc2)CC2=C1C(=O)OC(C)(C)O2	0	-1	-1	1	0
Cc1cccc2sc(N(CCCN(C)C)C(=O)c3ccc(C(=O)c4ccccc4)cc3)nc12	34*!	-1	1	4	4
CCCCNC(=O)C1(C(=O)c2ccc(OC)cc2)CC(c2ccccc2C(F)(F)F)=NO1 (configuration not stated)	0	-1	0	3	3
CC(C)N(CC#CCC(O)(c1ccccc1)C1CCCC1)CCO (configuration not stated)	28*	2	1	0	11
CCCc1nnn(S(=O)(=O)c2ccc([N+](=O)[O-])cc2)c1CCC	7	6	13*	12*	-3
COC(=O)c1ccc2nc(-c3ccc(C)cc3)c(Cc3ccccc3OC)n2c1	13	-6	-13	-8	2
Cc1ccc(-c2csc(N(CCCN(C)C)C(=O)c3ccco3)n2)cc1	-4	2	-5	-2	-1
CC(OC(=O)c1ccco1)C(=O)Nc1ccc(C(F)(F)F)cc1 (configuration not stated)	2	7	-2	12*	-1
c1ccc(Cn2ccc3ccc(-c4ccc5ccn(Cc6cccc(Oc7ccccc7)c6)c5c4)cc32)cc1	0	4	-69	-49	2
CCCCc1cn([C@@H](CCCCN)C(=O)N2CCNCC2)nn1	24*	2	1	-1	6
COc1ccc(/C=N/NC(=O)c2ccc(N(C)S(=O)(=O)c3ccccc3)cc2)c(OC)c1	32*	-1	-43	-35	5
O=C(c1ccccc1)c1ccc(-c2ccc(O)cc2)cc1	-1	0	-87	-63	3
